The supplement of paper PMC7366291
Counter-ions that a name gives are not always drawn. ± gives the standard deviation or the standard deviation of the averaged measurements.

Tests used:
Details in all cases: 25 µM; exposure: 24-48 hpf
[1] = tested on: Danio rerio Tg(wt1b:EGFP) embryo, pronephros; experiment: glomerular separation, fold change vs DMSO control; higher = glomeruli further apart (abnormal)
How it was run: (§1)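 Each feature value is a fold change relative to the mean of same-day DMSO-treated embryos. Embryos of the Tg(wt1b:EGFP) zebrafish line, dechorionated, received 25 μM compound in 0.5% DMSO from 24 to 48 hpf at 28.5°C, in HEPES-buffered E3 with 0.003% PTU. Distances and angles were computed by a Fiji macro from 16 manually set reference points on maximum projections of dorsal pronephros images, and values beyond 2 SD of the feature mean were removed.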

[2] = tested on: Danio rerio Tg(wt1b:EGFP) embryo, pronephros; experiment: glomerular width (mean of left and right), fold change vs DMSO control; higher = wider glomerulus
How it was run: as §1

[3] = tested on: Danio rerio Tg(wt1b:EGFP) embryo, pronephros; experiment: fraction of imaged embryos annotated as normal kidney; higher = less nephrotoxic; extreme values may be limits of the assay
How it was run: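 Embryos of the Tg(wt1b:EGFP) zebrafish line were dechorionated and held in 12-well plates with 25 μM compound in 0.5% DMSO and 5 mM HEPES-buffered E3 containing 0.003% PTU, from 24 to 48 hpf at 28.5°C. Larvae were then anaesthetised with tricaine, set dorsal side up in agarose-filled 96-well plates, and their pronephroi imaged by widefield fluorescence at 470 nm over 10 z-slices. Each value is the fraction of embryos per treatment placed in the normal-kidney category after manual annotation of maximum projections.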

[4] = tested on: Danio rerio Tg(wt1b:EGFP) embryo, pronephros; experiment: pronephric angle neck segment to proximal convoluted tubule (mean of left and right), fold change vs DMSO control; higher = larger pronephric angle
How it was run: as §1

Row | SMILES | glomerular separation [1] | glomerular width [2] | fraction of imaged embryos annotated as normal kidney [3] | pronephric angle neck segment [4]
1 | Cc1cc2c(s1)Nc1ccccc1N=C2N1CCN(C)CC1 [Olanzapine] | 0.786 ± 0.41 | 0.925 ± 0.034 | 0.917 | 1.01 ± 0.041
2 | CCCCCCNC(=O)n1cc(F)c(=O)[nH]c1=O [Carmofur] | 8.71 ± 3.1 | 0.552 ± 0.03 | 0 | 1.72 ± 0.072
3 | COCCOC(=O)C1=C(C)NC(C)=C(C(=O)OC/C=C/c2ccccc2)C1c1cccc([N+](=O)[O-])c1 (stereo unspecified) [Cilnidipine] | 3.85 ± 1.1 | 0.735 ± 0.012 | 0 | 1.248 ± 0.0032
4 | O=C(CCNNC(=O)c1ccncc1)NCc1ccccc1 [Nialamide] | 1.06 ± 0.4 | 0.97 ± 0.056 | 0.583 | 0.99 ± 0.061
5 | Clc1ccc2c(c1)C(N1CCNCC1)=Nc1ccccc1O2 [Amoxapine] | 1.04 ± 0.33 | 0.9699 ± 0.0014 | 0.75 | 1.02 ± 0.039
6 | COc1cc(C(=O)NCc2ccc(OCCN(C)C)cc2)cc(OC)c1OC [Trimethobenzamide hydrochloride] | 1.09 ± 0.18 | 1.05 ± 0.012 | 0.833 | 0.9712 ± 0.0027
7 | COc1cccc(N(C)C(=S)Oc2ccc3c(c2)CCCC3)n1 [Liranaftate] | 1.14 ± 0.62 | 1.025 ± 0.0045 | 0.667 | 1.06 ± 0.033
8 | NC[C@@H]1O[C@@H](O[C@H]2[C@H](O)[C@@H](O[C@H]3O[C@H](CO)[C@@H](O)[C@H](N)[C@H]3O)[C@H](N)C[C@@H]2N)[C@@H](O)[C@H](O)[C@H]1O [Kanamycin A sulfate] | 1.07 ± 0.33 | 1.01 ± 0.046 | 0.667 | 1.01 ± 0.052
9 | CS(=O)(=O)c1ccc([C@@H](O)[C@@H](CO)NC(=O)C(Cl)Cl)cc1 [Thiamphenicol] | 0.938 ± 0.22 | 1.03 ± 0.024 | 1 | 0.978 ± 0.025
10 | CC(=O)Nc1nnc(S(N)(=O)=O)s1 [Acetazolamide] | 0.751 ± 0.2 | 0.973 ± 0.029 | 0.917 | 0.9766 ± 0.0062
11 | O=C(O)[C@H]1/C(=C/CO)O[C@@H]2CC(=O)N21 [Clavulanate potassium salt] | 0.835 ± 0.22 | 1.04 ± 0.032 | 0.833 | 1.001 ± 0.00045
12 | Cc1nccn1CC1CCc2c(c3ccccc3n2C)C1=O (stereo unspecified) [Ondansetron Hydrochloride] | 1.05 ± 0.35 | 1.011 ± 0.01 | 0.833 | 0.96132 ± 0.00094
13 | C[C@]12C[C@H](O)[C@H]3[C@@H](CCC4=CC(=O)CC[C@@]43C)[C@@H]1CC[C@@H]2C(=O)CO [Corticosterone] | 1.36 ± 0.4 | 1.13 ± 0.026 | 0.417 | 1.01 ± 0.019
14 | COc1cc2nc(N3CCN(C(=O)c4ccco4)CC3)nc(N)c2cc1OC [Prazosin hydrochloride] | 0.618 ± 0.16 | 1 ± 0.021 | 0.917 | 1.03 ± 0.04
15 | O=c1cc(-c2ccc(O)c(O)c2)oc2cc(O)cc(O)c12 [Luteolin] | 0.869 ± 0.36 | 0.9662 ± 0.004 | 0.917 | 0.999 ± 0.006
16 | CCCCOc1ccc(OCCCN2CCOCC2)cc1 [Pramoxine hydrochloride] | 0.962 ± 0.26 | 0.951 ± 0.025 | 0.917 | 0.993 ± 0.033
17 | Nc1ccn([C@H]2CC[C@@H](CO)O2)c(=O)n1 [Zalcitabine] | 1.08 ± 0.56 | 0.966 ± 0.061 | 0.917 | 0.996 ± 0.015
18 | CCCCc1nc(Cl)c(CO)n1Cc1ccc(-c2ccccc2-c2nnn[nH]2)cc1 [Losartan] | 0.969 ± 0.39 | 0.9444 ± 0.0062 | 0.75 | 1.04 ± 0.044
19 | CO[C@H]1/C=C/O[C@@]2(C)Oc3c(C)c(O)c4c(O)c(c(/C=N/N5CCN(C)CC5)c(O)c4c3C2=O)NC(=O)/C(C)=C\C=C\[C@H](C)[C@H](O)[C@@H](C)[C@@H](O)[C@@H](C)[C@H](OC(C)=O)[C@@H]1C [Rifampicin] | 1.08 ± 0.28 | 1.02 ± 0.018 | 0.833 | 0.991 ± 0.022
20 | CO[C@@]1(NC(=O)C(C(=O)O)c2ccc(O)cc2)C(=O)N2C(C(=O)O)=C(CSc3nnnn3C)CO[C@@H]21 (stereo partly specified) [Moxalactam disodium salt] | 0.871 ± 0.28 | 1.04 ± 0.014 | 0.917 | 0.984 ± 0.067

Row | SMILES | glomerular separation [1] | glomerular width [2] | fraction of imaged embryos annotated as normal kidney [3] | pronephric angle neck segment [4]
21 | CC(C)(C)NC[C@H](O)c1ccc(O)c(CO)c1 [Levalbuterol hydrochloride] | 0.811 ± 0.27 | 1.07 ± 0.031 | 0.917 | 0.998 ± 0.031
22 | CN(C)CCCO[C@@H]1[C@H]2OC(C)(C)O[C@H]2O[C@@H]1[C@H](O)CO [Amiprilose hydrochloride] | 1.12 ± 0.66 | 1.08 ± 0.071 | 0.667 | 1 ± 0.02
23 | CCOC(=O)C1=C(C)NC(C)=C(C(=O)OCC)C1c1ccccc1/C=C/C(=O)OC(C)(C)C [Lacidipine] | 6.82 ± 2.2 | 0.671 ± 0.0078 | 0.167 | 1.11 ± 0.073
24 | CCCCCNC(=N)N/N=C/c1c[nH]c2ccc(OC)cc12 [Tegaserod maleate] | 1.26 ± 0.31 | 0.997 ± 0.032 | 0.7 | 0.963 ± 0.048
25 | CN1CCN2c3ccccc3Cc3ccccc3C2C1 (stereo unspecified) [Mianserine hydrochloride] | 1.3 ± 0.59 | 0.983 ± 0.035 | 0.833 | 0.9786 ± 0.0076
26 | CC(C)N1CCN(c2ccc(OCC3COC(Cn4cncn4)(c4ccc(Cl)cc4Cl)O3)cc2)CC1 (stereo unspecified) [Terconazole] | 0.864 ± 0.17 | 1.0642 ± 0.00066 | 1 | 0.948 ± 0.017
27 | CN1[C@@H]2CC[C@H]1C[C@@H](OC(=O)c1c[nH]c3ccccc13)C2 [Tropisetron hydrochloride] | 1.8 ± 0.91 | 1.02 ± 0.051 | 0.667 | 1.06 ± 0.067
28 | CN(C)CCC(c1ccc(Br)cc1)c1ccccn1 (stereo unspecified) [Brompheniramine maleate] | 0.985 ± 0.22 | 1.04 ± 0.065 | 1 | 1.05 ± 0.056
29 | CCN(CC)C(=O)N1CCN(C)CC1 [Diethylcarbamazine citrate] | 0.96 ± 0.28 | 0.958 ± 0.028 | 0.909 | 1.05 ± 0.02
30 | COc1ccc2cc(CCC(C)=O)ccc2c1 [Nabumetone] | 1.26 ± 0.44 | 1 ± 0.011 | 0.75 | 1.06 ± 0.038
31 | CN(C/C=C/C#CC(C)(C)C)Cc1cccc2ccccc12 [Terbinafine] | 1.03 ± 0.34 | 1 ± 0.012 | 1 | 1.01 ± 0.025
32 | C=C[C@H]1CN2CC[C@H]1C[C@@H]2[C@@H](O)c1ccnc2ccc(OC)cc12 [Quinidine hydrochloride monohydrate] | 0.962 ± 0.19 | 1.13 ± 0.084 | 0.75 | 1.01 ± 0.016
33 | CCN(CC)CCNC(=O)c1cc(S(C)(=O)=O)ccc1OC [Tiapride hydrochloride] | 1.1 ± 0.29 | 0.902 ± 0.073 | 0.909 | 1.036 ± 0.0056
34 | Clc1ccc(Nc2nnc(Cc3ccncc3)c3ccccc23)cc1 [Vatalanib] | 1.37 ± 0.99 | 0.886 ± 0.039 | 0.833 | 1.02 ± 0.046
35 | CN(C)CCOC(c1ccccc1)c1ccccc1.Cn1c(=O)c2[nH]c(Cl)nc2n(C)c1=O [Dimenhydrinate] | 1.31 ± 0.54 | 1.05 ± 0.054 | 0.917 | 1.029 ± 0.0072
36 | COc1ccc(C(=O)CC(=O)c2ccc(C(C)(C)C)cc2)cc1 [Avobenzone] | 0.991 ± 0.29 | 1.05 ± 0.063 | 0.667 | 1.005 ± 0.0096
37 | CN(C)CCN(Cc1ccc(Cl)cc1)c1ccccn1 [Chloropyramine hydrochloride] | 0.981 ± 0.57 | 1.07 ± 0.064 | 0.917 | 0.964 ± 0.016
38 | CN(C)[C@@H]1C(O)=C(C(N)=O)C(=O)[C@@]2(O)C(O)=C3C(=O)c4c(O)ccc(Cl)c4[C@@H](O)[C@H]3C[C@@H]12 [Demeclocycline hydrochloride] | 0.928 ± 0.36 | 0.999 ± 0.045 | 0.5 | 1.06 ± 0.013
39 | CC(=O)Oc1ccccc1C(=O)O [Acetylsalicylic acid] | 1.2 ± 0.37 | 0.951 ± 0.019 | 0.917 | 1.01 ± 0.018
